{"source": "PubChem BioAssay (NCATS)", "note": "Results filed as inconclusive are left out. Values without a mark were called inactive. The call rests on the fitted dose curve; in most records, active means well fitted cell-killing curve with a large enough effect; inconclusive means small, poorly fitted or top-dose-only effect; inactive means no such curve, though single readings can be large or run the other way."}
{"test": "qHTS of pediatric cancer cell lines to identify multiple opportunities for drug repurposing: Primary screen for Rh41 cells (AID 1347108);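 further: luminescence drop marks cytotoxic hits; nearly all actives have a fitted effect of over 70% in size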", "conditions": "Rh41 rhabdomyosarcoma viability, CellTiter-Glo luminescence, 48 h; series mostly up to 46 µM; activity change, negative = cytotoxic: at the top concentration", "summary_of_the_method": "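Viability was measured as metabolically active cells after 48 hours of treatment, read by CellTiter-Glo luminescence. Compounds were tested at multiple final concentrations, giving concentration-response curves.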"}
{"compound": "O=C(O)CNC(=O)c1ccccc1I", "activity change, negative = cytotoxic": "12.5%"}
{"compound": "CCN(CC)CC1CCCCN1CC(=O)N1c2ccccc2C(=O)Nc2cccnc21", "note": "(stereo not drawn)", "activity change, negative = cytotoxic": "16.6%"}
{"compound": "COc1ccccc1OCC(O)CO", "note": "(stereo not drawn)", "activity change, negative = cytotoxic": "24.4%"}
{"compound": "CCOc1cc(NC(C)=O)ccc1C(=O)OC", "activity change, negative = cytotoxic": "10.1%"}
{"compound": "Cc1[nH]c(C)c(Cl)c(=O)c1Cl", "activity change, negative = cytotoxic": "10.6% [at 16.1 µM]"}
{"compound": "CC(O)CCCCn1c(=O)c2c(ncn2C)n(C)c1=O", "note": "(stereo not drawn)", "activity change, negative = cytotoxic": "12.2%"}
{"compound": "CCN[C@H]1CN(CCCOC)S(=O)(=O)c2sc(S(N)(=O)=O)cc21", "activity change, negative = cytotoxic": "24.6%"}
{"compound": "CCOc1ccc(C(=O)OCCN(CC)CC)cc1", "activity change, negative = cytotoxic": "16.2%"}
{"compound": "CC(N)CCCC(C)(C)O", "note": "(stereo not drawn)", "activity change, negative = cytotoxic": "31.8%"}
{"compound": "COc1ccc(Cc2cnc(N)nc2N)cc1OC", "activity change, negative = cytotoxic": "30.7%"}
{"compound": "CCCC(O)C(CC)CO", "note": "(stereo not drawn)", "activity change, negative = cytotoxic": "31.5%"}
{"compound": "Cc1ccccc1N=Nc1ccc(N=Nc2c(O)ccc3ccccc23)c(C)c1", "activity change, negative = cytotoxic": "16.8%"}
{"compound": "O=c1[nH]c2cc(C(F)(F)F)c(N3CCOCC3)cc2n(CP(=O)(O)O)c1=O", "activity change, negative = cytotoxic": "17.2%"}
{"compound": "Cc1onc(-c2ccccc2)c1-c1ccc(S(N)(=O)=O)cc1", "activity change, negative = cytotoxic": "22%"}
{"compound": "Cc1cccc(C)c1NC(=O)CC12CCCN1CCC2", "activity change, negative = cytotoxic": "17.9%"}
{"compound": "CCCCOC(=O)c1ccc(N)cc1", "activity change, negative = cytotoxic": "31.7%"}
{"compound": "C[n+]1ccccc1/C=N/O", "activity change, negative = cytotoxic": "20%"}
{"compound": "Cc1cc(O)cc(C)c1Cl", "activity change, negative = cytotoxic": "17.3%"}
{"compound": "C=CCSCC1Nc2cc(Cl)c(S(N)(=O)=O)cc2S(=O)(=O)N1", "note": "(stereo not drawn)", "activity change, negative = cytotoxic": "-4.24%"}
{"compound": "CC(=O)N(CC(O)CN(C(C)=O)c1c(I)c(C(=O)NCC(O)CO)c(I)c(C(=O)NCC(O)CO)c1I)c1c(I)c(C(=O)NCC(O)CO)c(I)c(C(=O)NCC(O)CO)c1I", "note": "(stereo not drawn)", "activity change, negative = cytotoxic": "32.7%"}
{"compound": "CC(C)C[C@@H](N)C(=O)O", "activity change, negative = cytotoxic": "19.6% [at 16.1 µM]"}
{"compound": "CC(=O)NS(=O)(=O)c1ccc(N)cc1", "activity change, negative = cytotoxic": "18.2%"}
{"compound": "O[C@@H]1CO[C@H]2[C@@H]1OC[C@@H]2O", "activity change, negative = cytotoxic": "12.3%"}
{"compound": "NCc1ccc(S(N)(=O)=O)cc1", "activity change, negative = cytotoxic": "9.94%"}
{"compound": "CN[C@@H]1[C@H](O)[C@H](NC)[C@H]2O[C@@]3(O)C(=O)C[C@@H](C)O[C@H]3O[C@@H]2[C@H]1O", "activity change, negative = cytotoxic": "25.1%"}
{"compound": "COC(=O)c1ccccc1C(=O)c1ccc(OCCN2CCCCC2)cc1", "activity change, negative = cytotoxic": "14%"}
{"compound": "O=C1CC[C@@H](C(=O)O)N1", "activity change, negative = cytotoxic": "5.05%"}
{"compound": "Cc1c(C)c2c(c(C)c1OC(=O)c1cccnc1)CC[C@@](C)(CCC[C@H](C)CCC[C@H](C)CCCC(C)C)O2", "activity change, negative = cytotoxic": "18%"}
{"compound": "O=C(OOC(=O)c1ccccc1)c1ccccc1", "activity change, negative = cytotoxic": "22.7%"}
{"compound": "O=C(O)COC(=O)Cc1ccccc1Nc1c(Cl)cccc1Cl", "activity change, negative = cytotoxic": "23.9%"}
{"compound": "CC(C)CCOC(=O)c1ccc(N(C)C)cc1", "activity change, negative = cytotoxic": "22.8%"}
{"compound": "O=C(/C=C/c1ccc(O)c(O)c1)O[C@@H]1C[C@@](OC(=O)/C=C/c2ccc(O)c(O)c2)(C(=O)O)C[C@@H](O)[C@@H]1O", "activity change, negative = cytotoxic": "25.6%"}
{"compound": "C[C@H]1COc2c(C3(N)CC3)c(F)cc3c(=O)c(C(=O)O)cn1c23", "activity change, negative = cytotoxic": "13.8%"}
{"compound": "Cc1cc(NC(=O)C2=C(O)c3ccccc3S(=O)(=O)N2C)no1", "activity change, negative = cytotoxic": "4.77%"}
{"compound": "CC(CN(C)C)C(C)(O)Cc1ccc(Cl)cc1", "note": "(stereo not drawn)", "activity change, negative = cytotoxic": "22.7%"}
{"compound": "COC(=O)N/N=C/c1c[n+]([O-])c2ccccc2[n+]1[O-]", "activity change, negative = cytotoxic": "-2.16%"}
{"compound": "C=CCOc1ccccc1OCC(O)CNC(C)C", "note": "(stereo not drawn)", "activity change, negative = cytotoxic": "19%"}
{"compound": "COc1ccc(C(=O)NCc2ccc(OCCN(C)C)cc2)cc1OC", "activity change, negative = cytotoxic": "21.1%"}
